These results are taken from PubChem BioAssay.

The nature of the assay: basal HepG2 mitochondrial membrane potential changes, profiling panel, cell-based, JC-1 fluorescence, 24 h, 100 nL compound (AID 1167). Further: test concentration not given here. Particulars: higher = more signal.
For the compound `COc1ccc([Si](C)(C)[C@@H]2[C@@H](CCn3cc([C@H](O)c4ccccc4)nn3)O[C@]3(C(=O)N(c4ccccc4)c4ccccc43)[C@H]2C)cc1`, the z-score is 1.63.

Consider `CCN(CC)c1ccc(N2CC=CC34O[C@@H]5C=CCCOC(=O)C5[C@H]3C(=O)N(CCO)[C@@H]4C2=O)cc1` (stereo partly specified), for which the z-score was -0.178.

Consider `COc1ccc([Si](C)(C)[C@H]2[C@H](CCO)O[C@@]3(C(=O)N(Cc4ccc(N5C(=O)c6ccccc6Oc6ccccc65)cc4)c4ccccc43)[C@@H]2C)cc1`, for which the z-score stood at 0.0142.

Regarding `CC(C)CNC(=O)[C@@]1(C)c2ccccc2C(=O)N(Cc2cc(C(F)(F)F)cc(C(F)(F)F)c2)[C@H]1c1ccc(CO)cc1`, the z-score is 2.16.

For the compound `[N-]=[N+]=NC[C@H](Cc1ccccc1)NC(=O)c1ccccc1`, the z-score worked out at 0.581.

The compound `CN(C)C(=O)[C@]1(CCS(=O)(=O)c2ccccc2)N=C(c2ccc(OCCCO)cc2)O[C@@H]1c1ccccc1` came in with a z-score of 1.34.

Consider `O=C(CS)NCCCCCNC(=O)[C@@H]1C[C@@H]2C(=O)N[C@@H](Cc3ccccc3)C(=O)N2[C@@H]1c1cccc(OCCO)c1`, for which the z-score was found to be 1.51.

Compound `CN1C(=O)C2C=CC(C(O)c3ccc(F)cc3)N(NC(=O)OC(C)(C)C)C2C1=O` (stereo unspecified) gave a z-score of -0.8.

Take `[N-]=[N+]=NCc1ccccc1[C@@H]1OC(c2ccc(OCCCO)cc2)=N[C@]1(Cc1ccccc1)C(=O)NCCN1CCOCC1`: the z-score came to 1.14.

Regarding `[N-]=[N+]=Nc1ccccc1[C@@H]1OC(c2ccc(OCCCO)cc2)=N[C@]1(Cc1ccccc1)C(=O)NCc1ccccc1`, the z-score is -2.02.

For `CO[C@H]1O[C@H](CO)[C@@H](OC(=O)Nc2ccc(C#N)cc2)[C@@H]2OC(=O)[C@H](Cc3cccc(Br)c3)C/C=C/C[C@@H](Cc3cccc(Br)c3)C(=O)O[C@@H]12`, the z-score worked out at 1.73.

`CC(C)C[C@@H]1NC(=O)[C@@]23C(=O)N[C@@H](Cc4ccccc4)C2[C@H](C)[C@@]2(C)O[C@H]2C3/C=C/C/C=C\CNC(=O)[C@@H](C)NC1=O` (stereo partly specified) showed a z-score of 0.991.

`COCCOC(=O)N1C(=O)[C@@]2(c3cc(C#CCC(C(=O)OC)C(=O)OC)ccc31)[C@H](c1ccc(O)cc1)N1[C@H](c3ccccc3)[C@H](c3ccccc3)OC(=O)[C@H]1[C@@H]2C(=O)NC[C@H](O)c1ccccc1` gave a z-score of -0.689.

As for `C=CCC(OC(C)=O)[C@@H]1[C@@H](N(Cc2ccc(-c3cccc(C(F)(F)F)c3)o2)C(=O)c2ccc(C)cc2)c2cc(OCCCO)ccc2N1C(=O)Cc1ccc(OC)cc1` (stereo partly specified), the z-score is 3.98.

Regarding `CCCCC(=O)N(CCN1CCOCC1)[C@@H]1CC(C(=O)NCCO)=C[C@H](Oc2c(I)cc(CO)cc2OC)[C@H]1O`, the z-score was -0.959.

Turning to `O=C1NC(=O)C2C1C=CC(C(O)c1ccccn1)N2Nc1ccc(Cl)cc1Cl` (stereo unspecified), the z-score was -1.36.

With `C=CCC(OC(C)=O)[C@@H]1[C@@H](N(Cc2ccc(-c3cccc(C(F)(F)F)c3)o2)C(=O)Cc2ccc(OC)cc2)c2cc(OCCCO)ccc2N1C(=O)Cc1ccc2ccccc2c1` (stereo partly specified), the z-score was determined as 1.94.

Turning to `C=C[C@@H](C)[C@H](O)c1ccc(OCCO)cc1`, the z-score is 1.2.

With `O=C1O[C@H](c2ccccc2)[C@H](c2ccccc2)N2[C@H]1[C@@H](C(=O)N1CCCCCCC1)[C@]1(C(=O)Nc3ccc(C#CC4(O)CCCCCC4)cc31)[C@H]2c1ccccc1OCCO`, the z-score is -0.175.

Compound `O=C1O[C@H](c2ccccc2)[C@H](c2ccccc2)N2[C@H]1[C@@H](C(=O)N1CCCCCCC1)[C@]1(C(=O)Nc3ccc(C#CC4(O)CCCCCC4)cc31)[C@H]2c1ccc(O)cc1` registered a z-score of -0.806.

In the case of `COCCOC(=O)N1C(=O)[C@@]2(c3ccccc31)[C@H](c1ccc(OCCO)cc1)N1[C@H](c3ccccc3)[C@H](c3ccccc3)OC(=O)[C@H]1[C@@H]2C(=O)N1CCCCCCC1`, the z-score is -0.0288.

Regarding `CC(=O)NCCCC[C@@H]1NC(=O)[C@@H]2C[C@H](C(=O)NCCCCCCN)[C@H](c3cccc(OCCO)c3)N2C1=O`, the z-score is -1.26.

For the compound `[N-]=[N+]=Nc1ccccc1C[C@]1(C(=O)O)N=C(c2ccc(OCCCO)cc2)O[C@H]1c1ccccc1N=[N+]=[N-]`, the z-score is -0.914.

The compound `CCN(CC)c1ccc(N2CC=CC34O[C@@H]5/C=C\CCC(C)OC(=O)C5[C@H]3C(=O)N(C(C)CO)[C@@H]4C2=O)cc1` (stereo partly specified) returned a z-score of 1.16.

Regarding `O=C(O)[C@H]1C[C@H]2C(=O)N[C@@H](Cc3ccccc3)C(=O)N2[C@H]1c1cccc(OCCO)c1`, the z-score was 1.64.

As to `CCCCCCCCCCC(O)C1C=CC2C(=O)N(C)C(=O)C2N1Nc1cc(OC)c(OC)c(OC)c1` (stereo unspecified), the z-score was -0.993.

Take `C=CCN1C(=O)[C@]2(O[C@H](CCO)[C@@H]([Si](C)(C)c3ccc(OC)cc3)[C@@H]2C)c2cc(N3C(=O)COc4ccccc43)ccc21`: the z-score was -2.14.

In turn, `CCOC(=O)C1=CCC(c2ccccc2)N(S(=O)(=O)c2ccc([N+](=O)[O-])cc2)C1` (stereo unspecified) came in with a z-score of -1.73.

Take `CCOC(=O)C1=C[C@@H](c2ccccc2)N(S(=O)(=O)c2ccc(C)cc2)[C@H]1c1ccccc1`: the z-score is 1.62.

Compound `C=CCNC(=O)[C@@H]1[C@H]2C(=O)O[C@H](c3ccccc3)[C@H](c3ccccc3)N2[C@H](c2ccc(O)cc2)[C@@]12C(=O)Nc1ccc(C#CCC(C(=O)OC)C(=O)OC)cc12` had a z-score of -1.76.

The compound `C=C[C@@H](C)[C@@H](OC(=O)Nc1ccc(SC)cc1)c1ccc(OCCO)cc1` returned a z-score of -2.54.

On to `COc1cc(NN2C(C(O)c3cc(OC)c(OC)c(OC)c3)C=CC3C(=O)N(c4ccccc4)C(=O)C32)cc(OC)c1OC` (stereo unspecified), for which the z-score is -0.132.

`COc1ccc([Si](C)(C)[C@@H]2[C@@H](CC(=O)N3Cc4ccccc4C[C@H]3CO)O[C@]3(C(=O)N(Cc4ccc(N5CCC5=O)cc4)c4ccccc43)[C@H]2C)cc1` came in with a z-score of 1.13.

The compound `CN(C)C(=O)[C@@]1(CCC(=O)OC(C)(C)C)N=C(c2ccc(OCCCO)cc2)O[C@H]1c1ccccc1CN=[N+]=[N-]` had a z-score of 0.628.

`CCOC(=O)C[C@H]1[C@H](OC(=O)c2ccccc2-c2ccccc2)[C@@H](NC(=O)c2ccccc2)c2cc(OCCCO)ccc2N1C(=O)c1ccccc1` displayed a z-score of -0.127.

In the case of `CN(C)CCCC[C@@H]1NC(=O)[C@@H]2C[C@H](C(=O)O)[C@H](c3cccc(OCCO)c3)N2C1=O`, the z-score was 1.05.
